Screening data deposited in PubChem BioAssay by several laboratories.
The list is not random: actives were taken first. Their share in the collection is about 4.4%.
TIM10 inh – inhibits growth of TIM10 yeast strain; S. cerevisiae TIM10 strain growth, BacTiter-Glo luminescence, 24 h; inhibition, % at 10 µM; 1.4% of 330,000 active; AID 463195;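 active = inhibition of 40% or more at the single tested concentration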;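 also: wild-type TIM10 isogenic control strain grown at permissive 25 °C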
SUMO Mot1 rescue – inhibitors of SUMOylation pathway: yeast Mot1-301 growth rescue; 1% of 320,000 active; S. cerevisiae Mot1-301 growth rescue, ATP luminescence, 38.5C; percent above DMSO median, 100 means doubled; growth rescue, % at 18.8 µM; AID 2716;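 active = every valid replicate shows activation above 250% relative to neutral control wells; inactive = the rest, any valid replicate at or below 250%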
tim10-1 inh – growth inhibitors of tim10-1 mutant yeast; inhibition, % at 20 µM; 2.2% of 330,000 active; AID 463190; S. cerevisiae tim10-1 ts strain growth, BacTiter-Glo, 24 h;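 active = inhibition of at least 40%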;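 also: mutant grown at 25 °C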
tim23-1 inh – tim23-1 yeast growth inhibition. S. cerevisiae tim23-1 growth, BacTiter-Glo luminescence, 24 h. inhibition, % at 20 µM. 1.3% of 330,000 active;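 active = growth inhibition of the mutant yeast at or above 50%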;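 also: temperature-sensitive mutant grown at 25 °C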
PfHsp90 set2 – reduces growth (ATP signal) of yeast expressing P. falciparum Hsp90; S. cerevisiae expressing PfHsp90, BacTiter-Glo ATP, 48 h; yeast lacking PDR1 and PDR3 efflux regulators; inhibition, % at 9.4 µM; 0.32% of 310,000 active; AID 504621;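 active = every replicate shows inhibition above about 80%, whatever the replicate mean, limit read from the data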
tim10-1 confirm – confirmation of tim10-1 mutant yeast growth inhibitors; shares compounds with tim10-1 inh; AID 463213; S. cerevisiae tim10-1 ts strain growth, BacTiter-Glo, 24 h; 56% of 7,400 active; inhibition, % at 20 µM;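 active = inhibition of yeast growth at or above a set limit in either of two repeat tests at 20 µM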;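 also: tim10-1 mutant grown at permissive 25 °C to find synthetic lethal compounds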
A number is an active result; - = inactive; . = no result given; ! = not confirmed by another sample.

SMILES	TIM10 inh	SUMO Mot1 rescue	tim10-1 inh	tim23-1 inh	PfHsp90 set2	tim10-1 confirm
COc1ccc(C(CC(=O)Nc2cc(C)ccn2)N2Cc3ccccc3C2=O)cc1 (centres undefined)	-	-	-	-	-	.
Nc1ncnc(Oc2cccc(C(F)(F)F)c2)c1[N+](=O)[O-]	-	-	43	-	-	-
O=C(CSC(=S)N1CCCCC1)N1N=CCC1c1ccccc1 (centres undefined)	-	-	41.5	-	-	32.3
O=C(/C=C/c1c(Cl)nc2ccccn12)N1CCN(c2ccc(F)cc2)CC1	-	-	-	-	-	.
CCn1cc(Br)c(C(=O)Nc2ccc(C(=O)OC(C)C)cc2)n1	-	-	41.1	-	-	33.5
Cc1ccc(C(=O)ONc2ccc(N=NC(=O)c3ccccc3O)cc2)cc1	-	-	43	-	-	-
COc1cc2nc(N3CCN(c4cc(C)ccc4C)CC3)nc(N)c2cc1OC	-	-	44.9	-	-	-
O=C1CC(N2CCC(Cc3ccccc3)CC2)C(=O)N1CCc1ccccc1 (centres undefined)	-	-	46.4	-	-	-
Cc1ccc(-c2csc3nc4c5ccccc5c(NCCCN5CCOCC5)nn4c(=O)c23)cc1	-	-	43	-	.	39
O=C(NCCc1ccc(F)cc1)NC12CC3CC(CC(C3)C1)C2	-	-	-	-	-	.
COc1ccc(NC(=O)CSCC(=O)Oc2c(OC)cccc2OC)cc1	-	-	-	-	-	.
CCc1ccc(/C=C/c2c([N+](=O)[O-])c(=O)n(C)c(=O)n2C)cc1	-	-	40	-	-	35
CSc1cccc(NC(=S)N2CCC(c3ccccc3)C2)c1 (centres undefined)	-	-	48	-	-	-
CCc1ccccc1NC(=O)CC1CS(=O)(=O)CC1CC(=O)Nc1ccccc1CC (centres undefined)	-	-	-	-	-	.
CCOC(=O)C1CCN(C(=O)c2ccc(OCC(=O)Nc3ccc(OCC)cc3)c(OC)c2)CC1	-	-	-	-	.	.
CC(C)NC(=O)C(=O)Nc1ccc2c(c1)N(S(=O)(=O)c1cccs1)CCC2	-	-	43.2	-	-	-
CC1Cc2cc(S(=O)(=O)N3CCC(C(=O)N4CCN(c5ccccc5F)CC4)CC3)ccc2N1C(=O)C1CC1 (centres undefined)	-	-	-	-	-	.
CCOc1cc(C2Nc3cccc4cccc(c34)N2)ccc1O	-	-	50.9	-	-	-
Cc1nnc(-c2ccccc2)c(=O)n1/N=C/c1c(O)ccc2ccccc12	-	-	49	-	-	-
O=C(COC(=O)Cc1ccc(F)cc1)NC(=O)c1ccccc1	-	-	-	-	-	.
Cc1ccc(SCCC(=O)OC(C)C(=O)Nc2ccccc2)cc1 (centres undefined)	-	-	-	-	.	.
CC(=O)c1cccc(NC(=O)CCc2nnc3ccc(NCc4ccc5c(c4)OCO5)nn23)c1	-	-	-	-	-	.
S=C(NCCNC(=S)Nc1ccccc1Cl)Nc1ccccc1Cl	-	-	-	-	-	.
O=C(c1cc(S(=O)(=O)N2CCOCC2)ccc1Cl)N1CCCCC1CO (centres undefined)	-	-	-	-	-	.
Cc1ccc(C(=O)O/N=C2\CCCc3ccccc32)cc1	-	-	-	-	.	.
SMILES	TIM10 inh	SUMO Mot1 rescue	tim10-1 inh	tim23-1 inh	PfHsp90 set2	tim10-1 confirm
CC(C)N(C(=S)Nc1cccc(C(F)(F)F)c1)C(C)c1ccccn1 (centres undefined)	-	-	43	-	.	-
O=C1N/C(=C/c2ccc(N3CCOCC3)o2)C(=O)N1c1cccc(Cl)c1	-	-	43.1	-	-	35.6
Cn1c(N2CCOCC2)nc(-c2ccccc2)c1-c1ccccc1	-	-	46	-	-	39
COc1ccc(C)cc1NC(=S)NNC(=O)c1ccccc1Cl	-	-	44	-	-	48
Cc1oc2ccc(O)cc2c1C(=O)c1ccc([N+](=O)[O-])cc1	-	-	44.9	-	-	-
COc1cc(/C=C/C(=O)O)cc(S(=O)(=O)Nc2ccccc2Oc2ccccc2)c1OC	-	-	-	-	-	.
CC1=C(C(=O)Nc2cccc(C(=O)NC3CCCC(C)C3C)c2)SCCO1 (centres undefined)	-	-	49	-	-	-
N#C/C(=C\c1c[nH]c2ccc(Br)cc12)c1ccccn1	-	-	48	-	-	35
CN(Cc1ccccc1)c1ncnc2ccc(Br)cc12	-	-	41.9	-	-	-
CC(=O)Nc1ccccc1OCC(O)CS(=O)(=O)c1ccc(C(F)(F)F)cn1 (centres undefined)	-	-	-	-	-	.
COc1ccccc1CCNS(=O)(=O)c1cc2c3c(c1)CCN3C(=O)CC2	-	-	-	-	-	.
O=C(NCCc1ccccc1)C1(S(=O)(=O)c2ccc(Cl)cc2)CC1	-	-	-	-	-	.
CC(=O)c1ccc(NS(=O)(=O)c2ccc3c(c2)CCC(=O)N3)cc1	-	-	-	-	-	.
COc1ccc(S(=O)(=O)N2CCN(CC(=O)NC3CC3)CC2)cc1	-	-	-	-	-	.
Cc1ccc2sc(N(CCCN(C)C)C(=O)c3ccc(S(=O)(=O)N(C)Cc4ccccc4)cc3)nc2c1C	-	-	54	-	-	-
C/C=C/c1ccc(OCC(=O)O)c(OC)c1	-	-	-	-	-	.
Nc1cc(-c2cccc(Br)c2)nn1Cc1ccccc1	-	-	45.7	-	-	-
CCOc1ccc(OCCC(=O)OCC(=O)Nc2cc(OCC)c(N3CCOCC3)cc2OCC)cc1	-	-	45.7	-	-	-
O=C(CC(C(=O)N1CCc2ccccc21)n1ccnc1)N1CCc2ccccc2C1 (centres undefined)	-	-	40	-	.	35
O=C(Cc1ccc(Cl)cc1)NCCc1cnc[nH]1	-	-	-	-	-	.
CC(=O)Nc1sc(C)c(C)c1C(=O)OCCOc1ccccc1	-	-	-	-	-	.
O=C(NC(=S)Nc1ccccc1N1CCCCC1)c1ccc(-c2cccc([N+](=O)[O-])c2)o1	-	.	41	-	-	-
CCOc1ccccc1N1C(=O)CC(Sc2n[nH]c(-c3ccccc3)n2)C1=O (centres undefined)	-	-	53	-	-	53
O=C1N/C(=C/c2ccc(Br)s2)C(=O)N1c1ccccc1	-	.	45.6	-	-	-
CCc1nc2c(c(=O)c3ccccc3n2C)c(=O)n1C1CCCCCC1	-	-	40.5	-	-	-
COC(=O)c1cn(-c2ccccc2)nc1-c1ccc(OC)c(OC)c1	-	-	42	-	-	-
CN(C)CCCN(C(=O)c1ccc(C(=O)c2ccccc2)cc1)c1nc2c(F)cccc2s1	-	-	47	-	-	-
COc1cc(C(O)c2nc3ccccc3n2C(C)C)cc(OC)c1OC (centres undefined)	-	-	-	-	-	.
